Drawing on PubChem BioAssay (NCI), this text covers growth for 40 compounds.

This is part of a sample that, as a whole, favours compounds with a hit. Of some 83,000 tested, about 20% had one in any assay.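 Negative percent growth values reflect cell death: -40 means 40% of the cells present at the start died, and -100 means all died.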 Active and inactive are the calls of the source. Rule for the calls: active = growth percent below 10; inactive = the rest.

The subject of the assay is MDA-MB-468 breast. The assay can be described thus: NCI-60 one-dose screen, 48 h (100 = growth as untreated, 0 = no growth, -100 = all killed). The following applies: 10 µM unless noted.
For `O=C1c2ccccc2C(=O)c2c1ccc(C(Br)Br)c2Cl`, the growth was -12.6% (active).

Regarding `CCOc1ccc(NC(=S)N2CCC(CCCC3CCN(C(=S)Nc4ccc(OCC)cc4)CC3)CC2)cc1`, the growth was 58.7% (inactive).

`Cc1ccc(S(=O)(=O)c2nc(-c3ccc(F)cc3)oc2S(C)(=O)=O)cc1`: the growth was 57.7% (inactive).

As for `O=S(=O)(Oc1ccc(-c2cn3ccoc3n2)cc1)c1cccc(C(F)(F)F)c1`, the growth was 86.9% (inactive).

With `N#Cc1c(O)c2c(c(O)c1C#N)C(=O)c1ccccc1C2=O`, the growth is 7.71% (active).

As to `COC(=O)c1c2c(c(C)[n+]([O-])c1C)C(=O)C(NCc1ccc(Br)cc1)=CC2=O`, the growth was -16.6% (active).

With `O=C(/C=C\c1ccccc1)N1c2ccccc2CC1c1c[nH]c2ccccc12` (stereo not given), the growth was 80.6% (inactive).

In the case of `Oc1ccc(CN2CCC(N3CCCCC3)CC2)c2cccnc12`, the growth is 23.9% (inactive).

With `N#Cc1c(-c2ccccc2)nc(SCc2nnc(-c3ccc(Cl)cc3)o2)[nH]c1=O`, the growth was 103% (inactive).

With `CC(=NNc1ncnc2ccccc12)c1ccc(S(C)(=O)=O)cc1`, the growth was 103% (inactive).

In the case of `COC(=O)C[C@@H]1CC=CC(=O)/C1=C(O)/C=C/c1ccccc1`, the growth is -85.5% (active).

Consider `N#Cc1c(-c2ccccc2)nc(SCC(=O)Nc2nc(-c3ccc(Cl)cc3)cs2)[nH]c1=O`, for which the growth is 85.7% (inactive).

With `N#CC1(O)CCCCC1`, the growth is 108% (inactive).

On to `CCOC(=O)Nc1ccc(-c2ccc3c(c2)NC(=O)/C3=C\c2ccc[nH]2)cc1`, for which the growth is -8.48% (active).

Take `C(=N/Nc1ncc(-c2cc3cc(-c4ccccc4)ccc3o2)s1)/c1cccs1`: the growth is 77.6% (inactive).

On to `c1ccc(-c2nc(N3CCCNCC3)c3nc(-c4ccccc4)oc3n2)cc1`, for which the growth is -52.9% (active).

As to `O=C(O)c1c([N+](=O)[O-])cnc2ccccc12`, the growth is 112% (inactive).

As for `COC(=O)c1ccc2[nH]c(O)c(C(=Nc3ccc(N(C)C(=O)CN4CCN(C)CC4)cc3)c3cccc(OC)c3)c2c1`, the growth is 37.3% (inactive).

With `CCOc1cc2ncc(C#N)c(Nc3ccc(OCc4cccc(F)c4)c(Cl)c3)c2cc1NC(=O)CC1CCSS1` (stereo not given), the growth was -5.09% (active).

Take `COc1cc(-c2c3c(cn2CCN2CCCCC2)-c2oncc2CC3)cc(OC)c1OC`: the growth is 94.6% (inactive).

Take `O=c1[nH]ccc2c(S(=O)(=O)N3CCCNCC3)cccc12`: the growth is 15.9% (inactive).

Regarding `Clc1ccc2sc(-c3ccccc3)nc2c1`, the growth is 68.9% (inactive).

For the compound `COc1ccc(-c2ccc(-c3ccc(C(=N)N)cn3)s2)cc1`, the growth was 72.6% (inactive).

As to `CC1(/C=N/NC(N)=S)NC(=O)NC1=O` (stereo not given), the growth was 102% (inactive).

With `O=C1C(Br)=CC2C1C1C3CCC3C2(Br)C12OCCO2` (stereo not given), the growth is 19.4% (inactive).

`O=S(=O)(c1cc(Cl)ccc1O)c1cc(Cl)ccc1O`: the growth is 63.1% (inactive).

In the case of `Nc1ccc(C(=O)/C=C/c2ccccc2)cc1`, the growth is 87.4% (inactive).

Regarding `COC(=O)[C@]12CC[C@@H](C)[C@H](C)[C@@H]1C1=CC[C@@H]3[C@@]4(C)C(C=O)=C[C@@](C)(CO)[C@@H]4[C@H](O)C[C@@]3(C)[C@]1(C)CC2`, the growth was -12% (active).

In the case of `Cn1cc(-c2csc(-c3c[nH]c4ccccc34)n2)c2cccnc21`, the growth is -22% (active).

`N#CSCc1ccc(CSC#N)c(Cl)c1`: the growth was 44.1% (inactive).

For the compound `CCCC(O)Cn1ncc(C(=O)OCC)c1NC(=O)NCc1cccc(C(F)(F)F)c1` (stereo not given), the growth is 79.3% (inactive).

For `COC(=O)/C(CCC=C(C)C)=C1\[C@@H](OC(C)=O)C[C@@]2(C)[C@H]1C[C@@H](O)[C@H]1[C@@]3(C)CC[C@H](NCCN)[C@@H](C)[C@@H]3CC[C@@]12C`, the growth is 58.6% (inactive).

Take `NC(=O)Nc1ccc(-n2cnc3cc(-c4ccc(O)cc4)ccc32)cc1`: the growth is 129% (inactive).

Turning to `CCCCN1C(=O)/C(=c2\sc3n(c2=O)C2C(NN=3)N(CC)C(=O)N2CC)c2cc(C)ccc21` (stereo not given), the growth is 65.4% (inactive).

As to `C1=C(Cc2ccccc2)n2cnc3ncnc(c32)S1`, the growth was -11.8% (active).

For the compound `O=C(CSc1nnc2sc(Nc3cccc(Cl)c3)nn12)c1ccc(F)cc1`, the growth is 89.5% (inactive).

As to `S=c1nn[nH]n1C1CCCCC1`, the growth was 125% (inactive).

For the compound `CN1CCN(Cc2ccc(NC(=O)c3cncc(C#Cc4ncc5cnccn45)c3)cc2C(F)(F)F)CC1`, the growth is 86.7% (inactive).

Turning to `CC(=O)c1cc(C(=O)c2ccc3c(c2)Sc2ccccc2N3)c2c(C)cccn12`, the growth was 14% (inactive).

Consider `COC(=O)c1c2c(c[n+]([O-])c1C)C(=O)C=CC2=O`, for which the growth is -17.2% (active).
